Source: PubChem (The Scripps Research Institute Molecular Screening Center)
This is a sample that favours compounds with a hit; in the whole collection about 1.6% have one here.
MOR-DOR inv ag – inverse agonists of MOR-DOR heterodimerization, primary screen, cell-based, luminescence; Mu-type opioid receptor (Homo sapiens) + Delta-type opioid receptor (Homo sapiens), …; inhibition, % at 9.3 µM; cell-based MOR-DOR heterodimer luminescence, inverse agonism; AID 504357, 2011; 0.21% of 340,000 active; in the data active = inhibition above about 22%, passing the limit was not always enough
OPRM1-OPRD1 ag – agonists of OPRM1-OPRD1 heterodimerization, primary screen, cell-based, luminescence. AID 504326, 2011. 0.3% of 340,000 active. activation, % at 9.3 µM. cells. Mu-type opioid receptor (Homo sapiens) + Delta-type opioid receptor (Homo sapiens), …; in the data active = activation above about 18%
HTR2A ag – mouse Htr2a agonists via beta-arrestin recruitment, primary screen, cell-based, luminescence. 5-hydroxytryptamine receptor 2A (Mus musculus), P35363. CHO-K1 mHTR2A beta-arrestin complementation; percent of 30 µM serotonin response. activation, % at 7.6 µM. 0.66% of 360,000 active. AID 624169, 2012;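 active = activation above a run cutoff, the mean activation of all tested compounds plus 3 SD, cut at about 14% in these data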
HTR5A inv ctr – HTR5A inverse agonists in luminescence cell assay, primary screen, counter-screen for OPRM1-OPRD1 heterodimer inverse agonist project, full-deck HTS; 0.083% of 340,000 active; HTR5A cell line, inverse agonism; 5-hydroxytryptamine receptor 5A (Homo sapiens), P47898; inhibition, % at 9.3 µM; in the data active = inhibition mostly above about 23%, no sharp cut-off; inactive = mostly below about 18%
Target sequence (P47898 whole entry, looked up): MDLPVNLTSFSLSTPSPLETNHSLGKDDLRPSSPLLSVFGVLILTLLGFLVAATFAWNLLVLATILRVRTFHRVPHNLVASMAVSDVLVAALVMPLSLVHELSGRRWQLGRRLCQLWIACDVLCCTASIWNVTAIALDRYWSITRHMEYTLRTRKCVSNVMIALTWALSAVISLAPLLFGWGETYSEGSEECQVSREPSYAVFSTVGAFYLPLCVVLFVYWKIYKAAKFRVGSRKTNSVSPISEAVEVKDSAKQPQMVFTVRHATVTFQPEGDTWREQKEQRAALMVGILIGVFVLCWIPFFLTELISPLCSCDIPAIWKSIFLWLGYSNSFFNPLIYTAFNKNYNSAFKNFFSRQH
HTR5A ag – HTR5A agonists in luminescence cell assay, primary screen, counter-screen for OPRM1-OPRD1 heterodimer agonist project, full-deck HTS; activation, % at 9.3 µM; 5-hydroxytryptamine receptor 5A (Homo sapiens), P47898; 0.61% of 340,000 active; cell-based; in the data active = activation mostly above about 9.5%, no sharp cut-off; inactive = mostly below about 7.6%
MOR ag counter – OPRM1 agonists via beta-arrestin recruitment, confirmation, counter-screen for mouse HTR2A agonist project, cell-based, luminescence, single concentration | U2OS OPRM1 beta-arrestin PathHunter; DMSO 0%, DAMGO 9.3 µM 100% | 5.3% of 2,300 active | activation, % at 9.3 µM | shares compounds with HTR2A ag;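 active = mean activation above the mean of DMSO-only wells plus 3 SD, cut at about 0.5% in these data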
HTR2A ag conf – mouse HTR2A agonists, beta-arrestin recruitment, confirmation, cell-based, luminescence, CHO-K1 PathHunter, triplicate. 19% of 2,300 active. AID 624381, 2012. activation, % at 7.6 µM. DMSO 0%, 30 µM serotonin 100%. shares compounds with HTR2A ag;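 active = mean activation across triplicates above the hit threshold derived in the original primary screen, cut at about 15% in these data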
Hits are given with their value; 0 = inactive; - = no result given.

SMILES | MOR-DOR inv ag | OPRM1-OPRD1 ag | HTR2A ag | HTR5A inv ctr | HTR5A ag | MOR ag counter | HTR2A ag conf
O=C(Nc1n[nH]c(=S)s1)c1ccc2ccccc2c1 | 0 | 0 | 18 | 0 | 0 | 0 | 0
CC(C)c1ccc(N(CC(=O)NC(C)(C)C)C(=O)CCC(=O)Nc2nccs2)cc1 | 0 | 0 | 29.0 | 0 | 0 | 0 | 0
CC(C)NNC(=O)c1ccncc1 | 0 | 0 | 28 | 0 | 0 | 0 | 45
CS(=O)(=O)CCC(C(=O)OCc1ccc(Cl)cc1)N1C(=O)c2ccccc2C1=O (stereo not drawn) | 0 | 0 | 16.9 | 0 | 0 | 0 | 0
C[C@@]12CCC3[C@@](CCC4[C@@]3(C)CCC[C@@]4(C)C(=O)N3CCCCC3)(CC1=O)C2 (stereo partly drawn) | 0 | 0 | 14 | 0 | 0 | 0 | 0
CC(=O)Nc1cccc(-c2csc(C(C)(O)c3ccccc3)n2)c1 (stereo not drawn) | - | - | 0 | - | - | - | -
Cc1[nH]c2ccccc2c1NC(=O)CN1CCN(C(=O)c2ccco2)CC1 | - | - | 22 | - | - | 0 | 81
CCOc1cc(-c2c(C)c(C)nc(N)c2C#N)ccc1O | 0 | 0 | 15.1 | 0 | 0 | 0 | 24.3
Cc1oc(-c2ccc(Cl)cc2)nc1CS(=O)CC(=O)NCCCN1CCCC(C)C1 (stereo not drawn) | 0 | 0 | 17 | 0 | 0 | 0 | 0
Cn1c(SCc2ccccn2)nc2c1c(=O)[nH]c(=O)n2C | 0 | 0 | 0 | 0 | 0 | - | -
CCCCNC(=O)COC(=O)c1ccc(SC)cc1OC | 0 | 0 | 0 | 0 | 0 | - | -
CC(CCc1ccccc1)NC(=O)CNC(=O)N1CC(=O)Nc2ccccc21 (stereo not drawn) | 0 | 0 | 15 | 0 | 0 | 0 | 0
CC(Sc1ncccn1)C(=O)Nc1ccc2c(c1)OCO2 (stereo not drawn) | 0 | 0 | 0 | 0 | 0 | - | -
Cc1cc(/C=C(\C#N)C(=O)NC2CCCCCC2)c(C)n1C | 0 | 0 | 18 | 0 | 0 | 0 | 0
CCC(CC)C(=O)Nc1ccc(-c2cn3cccnc3n2)cc1 | 0 | 0 | 0 | 0 | 0 | - | -
C#CCOC(=O)c1ccc(-n2cncn2)nc1 | 0 | 0 | 0 | 0 | 0 | - | -
Cc1ccc(NNC(=O)c2cc(C)on2)c(C)c1 | 0 | 0 | 0 | 0 | 0 | - | -
C#CCNC(=O)C1=C[C@@H](c2ccc(C(F)(F)F)cc2)C[C@@H](OCCCCO)O1 | 0 | 0 | 0 | 0 | 0 | - | -
Nc1cc(Cl)nnc1Cl | 0 | 0 | 19 | 0 | 0 | 0 | 0
C=C(C)c1cccc(C(C)(C)NC(=O)Nc2ccc(Cl)cn2)c1 | 0 | 0 | 30 | 0 | 0 | 0 | 18
CN([C@@H](Cc1ccc(OS(=O)(=O)c2cccc3cnccc23)cc1)C(=O)N1CCN(c2ccccc2)CC1)S(=O)(=O)c1cccc2cnccc12 | 0 | 0 | 15 | 0 | 0 | 0 | 0
CCc1cccc(CC)c1NC(=O)COC(=O)C1(C)CC1(Cl)Cl (stereo not drawn) | 0 | 0 | 16.7 | 0 | 0 | 0 | 0
COc1ccc(NC(=O)[C@H](C)NC(=O)C2CCN(S(=O)(=O)c3ccc(OC)cc3)CC2)cc1 | 0 | 0 | 0 | 0 | 0 | - | -
Cc1cc(N2CCN(C(c3ccccc3)c3ccccc3)CC2)n2ncnc2n1 | 0 | 0 | 0 | 0 | 0 | - | -
Cc1ccc(C2/C(=C(\O)c3ccc4c(c3)OCCO4)C(=O)C(=O)N2Cc2cccnc2)cc1 (stereo not drawn) | 0 | 0 | 0 | 0 | 0 | - | -
SMILES | MOR-DOR inv ag | OPRM1-OPRD1 ag | HTR2A ag | HTR5A inv ctr | HTR5A ag | MOR ag counter | HTR2A ag conf
O=C(COc1ccc(Cl)cc1)NCc1ccc(F)cc1 | 0 | 0 | 0 | 0 | 0 | - | -
Cc1nc2c([nH]1)C1(CCN(Cc3ccccc3)CC1)C(C#N)=C(N)O2 | 0 | 0 | 33 | 0 | 0 | 0 | 0
O=C(O)/C=C/C(=O)NCCc1cccc(Cl)c1 | 0 | 0 | 26 | 0 | 0 | 0 | 0
O=C(CCNS(=O)(=O)c1ccccc1C(F)(F)F)NCCCSc1ccccc1 | 0 | 0 | 0 | 0 | 0 | - | -
Cc1csc(NC(=O)CSc2ncn(-c3ccccc3)n2)n1 | 0 | 0 | 21 | 0 | 0 | 0 | 0
Brc1cccc(CNc2nc3ccccc3n2CCN2CCOCC2)c1 | - | - | 0 | - | - | - | -
Fc1ccccc1N1CCN(Cc2cnc(Cl)s2)CC1 | 0 | 0 | 0 | 0 | 0 | - | -
CCCNc1c(N)c(=O)oc2ccccc12 | 0 | 0 | 0 | 0 | 0 | - | -
COc1cc(OC)cc(-c2c(C#Cc3ccsc3)c3cc(-c4cccc5[nH]cc(C=O)c45)ccc3n2C)c1 | 0 | 0 | 21 | 0 | 0 | 0 | 0
CC(=O)NC(c1ccc(C)cc1)c1cc(Cl)c2cccnc2c1O (stereo not drawn) | 0 | 0 | 0 | 0 | 0 | - | -
O=C(O)C1CC=CCC1C(=O)NCCc1cccc(Cl)c1 (stereo not drawn) | 0 | 0 | 24 | 0 | 13 | 0 | 0
Cc1noc(C)c1CN1C(=O)c2cccc([N+](=O)[O-])c2C1=O | 0 | 0 | 14.4 | 0 | 0 | 0 | 0
CN(Cc1ccc(Cl)c(Cl)c1)C(=O)CN1C(=O)NC2(CCCC2)C1=O | 0 | 0 | 0 | 0 | 0 | - | -
CC(=O)C12OC1CC1C3CCC4=CC(=O)CCC4(C)C3CCC12C (stereo not drawn) | 0 | 0 | 16 | 0 | 0 | 0 | 0
O=C(O)C1CC=CCC1C(=O)NCCc1csc(-c2ccccc2)n1 (stereo not drawn) | 0 | 0 | 16 | 0 | 0 | 0 | 0
CCCC(=O)Nc1nn(CC(C)C)c2nc3cc(C)ccc3cc12 | 0 | 0 | 0 | 0 | 0 | - | -
Cc1ccc(C(=O)OCC(=O)Nc2ccc(F)c(Cl)c2)o1 | 0 | 0 | 0 | 0 | 0 | - | -
C=CCn1c(=NC(=O)c2ccc(S(=O)(=O)N3CCc4ccccc4C3)cc2)sc2cc(S(N)(=O)=O)ccc21 | 0 | 0 | 22 | 0 | 0 | 0 | 0
COc1ccc(OC)c(S(=O)(=O)Nc2ccc(-c3ccc4nncn4n3)cc2)c1 | 0 | 0 | 0 | 0 | 0 | - | -
COc1ccc(Cc2c(O)nc(SCC(C)C)[nH]c2=O)cc1 | 0 | 0 | 14 | 0 | 0 | 0 | 0
O=C(Nc1cccc(Cl)c1)N1CCCC1 | 0 | 0 | 0 | 0 | 0 | - | -
C=CCn1c(SCC(=O)c2ccc(Cl)cc2)nnc1-c1ccc2c(c1)OCO2 | 0 | 0 | 32 | 0 | 0 | 0 | 0
OC(c1ccccc1)(c1ccccc1)c1nccn1-c1ccccc1 | 0 | 0 | 0 | 0 | 0 | - | -
